# From ChEMBL document CHEMBL3988442, “University of Dundee, Small-Polar-MMV Screening Library” (2021)
# Biological target: T1, Methionyl-tRNA synthetase, putative (Leishmania donovani (strain BPK282A1)) (UniProt E9BF75)
# T1 sequence (whole entry): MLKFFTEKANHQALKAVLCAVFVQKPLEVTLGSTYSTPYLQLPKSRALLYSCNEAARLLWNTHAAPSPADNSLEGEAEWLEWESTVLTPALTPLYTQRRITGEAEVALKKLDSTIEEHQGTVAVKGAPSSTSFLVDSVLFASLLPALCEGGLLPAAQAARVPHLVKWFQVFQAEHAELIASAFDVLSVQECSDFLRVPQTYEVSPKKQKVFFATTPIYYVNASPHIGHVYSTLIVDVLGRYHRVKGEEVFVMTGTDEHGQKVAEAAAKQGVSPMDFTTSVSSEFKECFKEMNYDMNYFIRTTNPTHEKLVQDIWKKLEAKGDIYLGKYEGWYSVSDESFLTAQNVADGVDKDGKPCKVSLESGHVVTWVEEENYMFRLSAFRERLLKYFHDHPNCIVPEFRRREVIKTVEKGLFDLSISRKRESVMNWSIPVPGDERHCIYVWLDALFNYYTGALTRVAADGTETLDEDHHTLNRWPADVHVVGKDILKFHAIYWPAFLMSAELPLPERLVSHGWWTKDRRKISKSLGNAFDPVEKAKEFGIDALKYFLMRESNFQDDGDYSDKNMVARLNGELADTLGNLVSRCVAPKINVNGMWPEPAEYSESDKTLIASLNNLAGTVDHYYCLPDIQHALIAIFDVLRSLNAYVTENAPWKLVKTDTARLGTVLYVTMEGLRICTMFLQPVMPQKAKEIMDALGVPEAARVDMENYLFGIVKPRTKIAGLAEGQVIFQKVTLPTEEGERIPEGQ
# Test: Leishmania donovani Methionine tRNA synthetase (LdMetRS):v7. Dose response assay
# Format: functional
# Set-up: conc 80 nM, time 150 minutes
compound,measurement,setting,value
Cn1ncc2c(NCCO)nc(NCc3cccc(F)c3)nc21,PXC50,MAX_EFFECT 8.142493639,< 4
same,PXC50,MAX_EFFECT 8.301886792,< 4
same,PXC50,MAX_EFFECT 9.649122807,< 4
Cc1noc(CCNc2nc(Nc3ccc(F)c(F)c3)nc3c2cnn3C)n1,PXC50,"BOTTOM 2.244251311, HILLSLOPE 1.0049242, MAX_EFFECT 73.69439072, TOP 84.09605428",4.84
same,PXC50,"BOTTOM 5.127321336, HILLSLOPE 1.112866852, MAX_EFFECT 63.09012876, TOP 72.94792798",4.77
same,PXC50,"BOTTOM 6.005431852, HILLSLOPE 0.908019528, MAX_EFFECT 65.55819477, TOP 83.02457631",4.61
OCCNc1nc(Nc2cccc(F)c2)nc2ccsc12,PXC50,"BOTTOM 3.044431964, HILLSLOPE 0.890140098, MAX_EFFECT 69.62809917, TOP 98.77893837",4.42
same,PXC50,"BOTTOM -0.299639933, HILLSLOPE 0.74457476, MAX_EFFECT 65.18375242, TOP 100.0",4.37
same,PXC50,"BOTTOM -0.909696564, HILLSLOPE 1.048927528, MAX_EFFECT 68.28193833, TOP 78.21382142",4.73
Cc1cc(NCCO)nc(Nc2ccc(F)c(F)c2)n1,PXC50,"BOTTOM 2.753913498, HILLSLOPE 0.759187316, MAX_EFFECT 87.41092637, TOP 100.0",4.84
same,PXC50,"BOTTOM 8.051339334, HILLSLOPE 0.840494555, MAX_EFFECT 84.97854077, TOP 109.6160526",4.62
same,PXC50,"BOTTOM -3.669323527, HILLSLOPE 0.810726137, MAX_EFFECT 81.68224299, TOP 99.92002792",4.84
c1ccc(CNc2ncc(CN3CCCN4CCC[C@H]4C3)cn2)cc1,PXC50,"BOTTOM -0.610075864, HILLSLOPE 1.031656218, MAX_EFFECT 61.9047619, TOP 100.0",4.18
same,PXC50,"BOTTOM -1.183822823, HILLSLOPE 1.053099151, MAX_EFFECT 65.67425569, TOP 100.0",4.24
same,PXC50,MAX_EFFECT 60.86956522,< 4
CN(C)S(=O)(=O)c1cccnc1Nc1cccc(C(F)(F)F)c1,PXC50,MAX_EFFECT 3.964757709,< 4
same,PXC50,MAX_EFFECT 9.867172676,< 4
same,PXC50,MAX_EFFECT -2.272727273,< 4
CNc1nc(Nc2ccc(F)c(F)c2)nc2c1cnn2C,PXC50,"BOTTOM 0.870209489, HILLSLOPE 0.808254997, MAX_EFFECT 89.4026975, TOP 100.0",5.22
same,PXC50,"BOTTOM 6.300791226, HILLSLOPE 0.864616698, MAX_EFFECT 89.69957082, TOP 97.1703974",5.16
same,PXC50,"BOTTOM -2.296989521, HILLSLOPE 0.747850258, MAX_EFFECT 89.3111639, TOP 97.09484857",5.35
OCCNc1nc(Nc2ccc(F)c(F)c2)ncc1F,PXC50,"BOTTOM 4.80997506, HILLSLOPE 1.016069871, MAX_EFFECT 75.05938242, TOP 103.871029",4.37
same,PXC50,"BOTTOM 6.495032966, HILLSLOPE 1.205723909, MAX_EFFECT 75.53648069, TOP 100.0",4.33
same,PXC50,"BOTTOM -1.721460895, HILLSLOPE 0.874564497, MAX_EFFECT 71.96261682, TOP 100.0",4.5
COc1cc(Nc2nc(NCCO)c3cnn(C)c3n2)cc(C(F)(F)F)c1,PXC50,MAX_EFFECT 10.13215859,< 4
same,PXC50,MAX_EFFECT 10.95041322,< 4
same,PXC50,MAX_EFFECT 12.18568665,< 4
OCCNc1nc(Nc2ccc(F)c(F)c2)nc2ccsc12,PXC50,"BOTTOM 1.719198718, HILLSLOPE 0.904710071, MAX_EFFECT 90.94412331, TOP 99.0565164",5.18
same,PXC50,"BOTTOM 2.94588064, HILLSLOPE 1.041078654, MAX_EFFECT 85.02202643, TOP 89.21565971",5.26
same,PXC50,"BOTTOM 5.256543605, HILLSLOPE 0.944714137, MAX_EFFECT 88.2231405, TOP 97.0813666",5.17
Cc1nc(Cc2ccc(F)cc2)cc(C2COCCN2)n1 (stereo unspecified),PXC50,"BOTTOM 2.29407011, HILLSLOPE 1.165905826, MAX_EFFECT 59.72222222, TOP 100.0",4.12
same,PXC50,"BOTTOM 7.218737982, HILLSLOPE 1.406075807, MAX_EFFECT 57.71812081, TOP 100.0",4.05
same,PXC50,MAX_EFFECT 41.7677643,< 4
NS(=O)(=O)c1ccc(Nc2ncccc2S(N)(=O)=O)cc1,PXC50,MAX_EFFECT 6.072106262,< 4
same,PXC50,MAX_EFFECT 13.21585903,< 4
same,PXC50,MAX_EFFECT 15.90909091,< 4
Cn1ncc2c(N3CCCCC3)nc(Nc3ccc(F)c(F)c3)nc21,PXC50,"BOTTOM 9.784183065, HILLSLOPE 1.295074552, MAX_EFFECT 52.03094778, TOP 54.78178501",5.24
same,PXC50,MAX_EFFECT 30.83700441,< 4
same,PXC50,MAX_EFFECT 34.09090909,< 4
CCc1[nH]c2c(CNc3cncc(C(=O)OC)n3)cc(C)cc2c1C,PXC50,MAX_EFFECT 7.798960139,< 4
same,PXC50,MAX_EFFECT 45.13888889,< 4
same,PXC50,MAX_EFFECT 45.63758389,< 4
COc1cccc(-c2noc3c2CN(c2ncnc4c2CCC4)CC3)c1,PXC50,MAX_EFFECT 38.4057971,< 4
same,PXC50,MAX_EFFECT 40.13605442,< 4
same,PXC50,MAX_EFFECT 45.70928196,< 4
COc1ccc(C)cc1CN1CCC(c2cc3ncccc3cn2)CC1,PXC50,"BOTTOM 4.302486836, HILLSLOPE 1.43779927, MAX_EFFECT 88.21490468, TOP 100.0",4.58
same,PXC50,"BOTTOM 8.282667515, HILLSLOPE 1.048150925, MAX_EFFECT 85.90604027, TOP 109.7015184",4.5
same,PXC50,"BOTTOM -10.94583239, HILLSLOPE 1.338598097, MAX_EFFECT 90.27777778, TOP 104.5409309",4.59
OCCNc1nc(Nc2cccc(Cl)c2)nc2ccsc12,PXC50,"BOTTOM 1.378134297, HILLSLOPE 1.322835543, MAX_EFFECT 77.47933884, TOP 79.16655544",5.15
same,PXC50,"BOTTOM 6.064283009, HILLSLOPE 1.027674538, MAX_EFFECT 79.88394584, TOP 88.71842546",4.91
same,PXC50,"BOTTOM -3.793761971, HILLSLOPE 0.936804969, MAX_EFFECT 83.25991189, TOP 91.73851926",5.08
